Screening data from PubChem BioAssay.
Compounds with a hit are over-represented: about 2.1% of the library has one in this group of screens.
FUS yeast rescue – FUS proteinopathy suppression in yeast; S. cerevisiae FUS-expressing, growth rescue, OD600, 24 h; Potency, µM (doses to about 76.6 µM), most hits filed as activators; hit rate 0.24% among 390,000;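 also: plate controls were DMSO vehicle for no effect and reference control for full effect; nearly all actives have a fitted effect of over 55% in size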
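Galactose (2%) drives FUS expression in yeast precultured in raffinose; seeding density OD 0.005. Test compounds incubated 24hr at 30C and 99% humidity before absorbance at 600 nm was measured.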
TDP-43 yeast inh – inhibitors of TDP-43 toxicity in yeast; TDP-43 expressing yeast growth rescue, BacTiter-Glo, 24 h; Potency, µM (top dose mostly 46.1 µM), for inactives: at the highest dose growth rescue (activation), actives largely listed as activators; hit rate 1.8% among 410,000; also: % of control where 0% means no effect; nearly all actives have a fitted effect of over 50% in size
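Growth rescue of TDP-43-toxic yeast measured as ATP luminescence (BacTiter-Glo). Cells grown to mid-log in raffinose, induced in galactose at OD600=0.02, exposed to compound 24 hr at 30 deg C.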
Abeta yeast res – compounds reversing amyloid beta toxicity in yeast. yeast expressing A-beta42, growth rescue, OD600, 48 h; response scale: 0% DMSO, 100% iron-clioquinol control. Potency, µM (series often up to 46.1 µM), usual class: activators. hit rate 0.063% among 410,000. AID 1347071; also: nearly all actives have a fitted effect of over 55% in size
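Yeast A-beta toxicity model in growth medium with pinned compounds, 48 h at 30 C; growth read as absorbance at 600 nm. Normalized to FeCl3/clioquinol equimolar mix (positive) and DMSO (negative).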
aSyn yeast inh – inhibitors of alpha-synuclein toxicity in yeast. Yeast expressing alpha-synuclein, growth rescue, BacTiter-Glo, 24 h. Potency, µM (doses to about 46.1 µM), inactives show at the top dose growth rescue (activation), most hits filed as activators. hit rate 0.14% among 370,000; also: % of control where 0% means no effect; nearly all actives have a fitted effect of over 65% in size
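Screening used galactose-induced yeast with toxic alpha-synuclein levels, exposed to compound for 24 hr at 30 deg C. Cell growth, read with BacTiter-Glo luminescence, gave the measured signal.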
* hit, by the source's call; i = inactive; ? = inconclusive; . = no result given; [ ] = another dose, or the depositor's remark. Calls follow the shape of the dose curve; as a rule, active = well fitted curve in the direction sought with a large enough effect; inconclusive = small, poorly fitted or top-dose-only effect, or another doubt; inactive = no such curve, though single readings can be large; an effect the other way counts as inactive or inconclusive. Potency is read from the fitted curve at half-maximal effect.

SMILES	FUS yeast rescue	TDP-43 yeast inh	Abeta yeast res	aSyn yeast inh
CCOC(=O)c1sc(NC(=O)/C=C/c2c(F)cccc2Cl)nc1C	i	8.2%	i	-0.5%
CC1CC(=O)c2c(cc3c(-c4c(O)cc(O)c5c(O)c6c(cc45)OC(C)CC6=O)c(O)cc(O)c3c2O)O1 (configuration not stated)	i	35.5µM*	i	-21.1%
COC(=O)c1ccc(CSc2nc(C(F)F)cc(C)c2C#N)o1	i	11.2µM*	i	0.2%
COc1ccccc1NC(=O)C1=C(C)NC(=O)NC1c1ccc(C)cc1 (configuration not stated)	i	1.9%	i	4.4%
CCOC(=O)c1sc(NC(=O)CSc2nnc(Cc3ccccc3)o2)c(C#N)c1C	i	-8.8%	i	-27.0%
O=C(NCc1ccccc1)C1=C[C@@H](c2csc3ccccc23)C[C@@H](OCc2ccc(CO)cc2)O1	i	10.9%	i	6.0%
NC(=O)c1ccc(-c2ccc(Br)cc2)o1	i	12.6µM*	i	-0.2%
O=C1CCC(=O)N1OCCOc1ccc(Cl)c2ccccc12	i	?	i	10.0%
Fc1ccccc1C1c2[nH]c3ccccc3c2CCN1Cc1cccn1-c1ncccn1 (configuration not stated)	i	12.1%	i	-9.4%
COc1ccc(C(CNC(=O)c2oc3ccccc3c2C)N2CCCC2)cc1 (configuration not stated)	.	0.0%	i	-9.3%
COc1ccc(-c2cc(C(=O)Nc3ccc(S(=O)(=O)Nc4ncccn4)cc3)c3ccccc3n2)cc1	i	-1.2%	i	-10.2%
CC(C(=O)Nc1ccc(F)cc1Cl)N(C)CCOc1ccccc1 (configuration not stated)	i	7.8%	i	10.6%
Cc1cc(NC(=O)c2ccc(F)cc2)n(-c2ccccn2)n1	i	15.8µM*	i	1.7%
Cc1nc2ccc(NC(=O)Cc3cccc(F)c3)cc2s1	i	-20.2%	i	1.2%
Cc1ccccc1N1C(=O)CC(N2CCC(C(N)=O)CC2)C1=O (configuration not stated)	i	15.8µM*	i	-89.5%
Cc1ccc(/C=C/C(=O)O)cc1S(=O)(=O)N1CCCc2ccccc21	i	?	i	-0.7%
O=C(C(=O)N1CCN(c2ccccc2Cl)CC1)c1c[nH]c2ccccc12	i	22.4µM*	.	17.8µM*
COc1cc2cc(CCCOC(=O)c3ccc(Br)cc3)oc(=O)c2cc1OC	i	12.8%	i	-5.4%
COc1ccc(C(=O)Nc2nc3ccc(S(=O)(=O)N4CCCC4)cc3s2)cc1	i	1.8%[9.22 µM]	i	.
O=C(O)CC(SCC(=O)NC1CCCc2ccccc21)C(=O)O (configuration not stated)	i	-18.3%	i	-1.4%
CCOC(=O)c1sc(NCCNc2nc(C)c(C(=O)OCC)s2)nc1C	i	-25.2%	i	6.9%
CCOC(=O)c1sc(NNC(=O)c2ccc(C)cc2)nc1C	i	-17.2%	i	-3.0%
Fc1ccc(CNC(=S)Nc2ccccc2F)cc1	i	?	?	-1.4%
N#CC(C#N)=C1C=CC=CN1/C(=C\c1ccccc1Cl)C(=O)c1ccccc1	.	?	i	-37.6%
COc1ccc(CC(=O)NCCc2sc(-c3cccc(F)c3)nc2C)cc1	i	11.2µM*	i	.
SMILES	FUS yeast rescue	TDP-43 yeast inh	Abeta yeast res	aSyn yeast inh
Cc1nc(-c2ccc(F)cc2)sc1CCNC(=O)c1cccs1	i	8.91µM*	i	.
COc1ccc(-c2cn3c(C)c(C(=O)N4CCN(c5ccc(F)cc5)CC4)sc3n2)cc1	i	1.7%	i	1.5%
O=C(ON=C1CCN(S(=O)(=O)c2ccccc2)CC1)c1ccccc1	i	20µM*	i	0.7%
COc1ccc(CCNC(=O)CSc2cn(CCNC(=O)c3c(F)cccc3F)c3ccccc23)cc1OC	i	0.0%	i	.
O=C1C=C(C#Cc2ccccc2)C[C@@H](c2ccc(F)cc2)C1	i	17.8µM*	i	1.1%
Cc1cc(/C([O-])=C(/C(=S)Nc2ccc(F)cc2)[n+]2ccccc2)c(C)n1-c1ccc(F)cc1	?	-17.1%	i	-0.2%
COc1ccc(C2Nc3ccccc3C(=O)N2Cc2ccco2)cc1COc1c(C)cc(NC(C)=O)cc1C (configuration not stated)	10µM*	.	.	.
O=C(O)CCC(=NNC(=O)c1cccc(S(=O)(=O)N2CCCCC2)c1)c1ccccc1	i	9.7%	i	2.4%[1.84 µM]
Oc1ccc(/C=N/Nc2ncc(Br)cn2)c(O)c1	i	10.4%	i	17.8µM*
CNC(=O)c1c(NC(=O)c2ccc(N3C(=O)CCC3=O)cc2)sc2c1CCC(C)C2 (configuration not stated)	.	31.6µM*	i	1.0%
COc1ccccc1C#CC1=CC(=O)C[C@H](c2ccc(F)cc2)C1	i	2.1%	i	2.5%
COc1ccc([C@@H]2CC=C(C(=O)O)[C@H](c3ccc(Br)cc3)N2S(=O)(=O)c2ccccc2C)cc1	?	35.5µM*	i	-62.7%
CCn1c(/C=C/c2ccccc2F)nc2ccccc2c1=O	i	8.91µM*	i	-5.4%
Clc1ccc(-c2csc3ncnc(Cl)c23)cc1	i	0.0%	i	-7.1%
S=C(NCc1ccco1)NCc1ccco1	.	-9.1%	i	-29.4%
O=C(O)c1cc(N=Nc2c(O)[nH]c3ccc([N+](=O)[O-])cc23)ccc1Cl	i	-7.6%	i	-8.4%
CCOc1ccccc1N(CC(=O)Nc1ccccc1)S(=O)(=O)c1ccccc1	i	-0.5%	i	-5.4%
COc1ccc(-c2csc(C(C)(O)c3ccc(F)c(F)c3)n2)cc1OC (configuration not stated)	i	22.4µM*	i	9.2%
Cc1cccc(-c2nc(CSCC(=O)NCCc3ccc(Cl)cc3)c(C)o2)c1	?	25.1µM*	i	.
O=C(c1ccoc1)N1CCN(c2cc(-c3cccc(F)c3)nc3cc(-c4cccc(Cl)c4)nn23)CC1	i	?	i	1.4%
COc1cc2cc(CCCOC(=O)c3ccc(F)cc3)oc(=O)c2cc1OC	i	20µM*	i	-4.9%
COc1cc2ccccc2cc1C(=O)N1CCN(C(C)=O)CC1	i	11.3%	i	-1.5%
COc1ccc(NC(=O)C(C2CC2)n2c(=O)c(-c3ccccc3)nc3ccccc32)cc1 (configuration not stated)	i	20µM*	i	12.3%
Cc1ccc(C(=O)CCNc2ccc(Br)cc2)o1	i	17.1%	i	-2.2%
COc1ccc(OCC(=O)NCCCn2ccnc2)cc1	i	6.7%	i	-0.3%
SMILES	FUS yeast rescue	TDP-43 yeast inh	Abeta yeast res	aSyn yeast inh
Cc1ccccc1OCc1nc(-c2cccnc2)no1	i	11.2µM*	i	11.4%
CCOC(=O)c1cnc2ccc(C(=O)OC)cc2c1Nc1ccc(OCc2ccccc2Cl)cc1	i	-18.2%	i	-4.1%
Cn1cc(C(=O)c2ccc(Cl)cc2Cl)cc1C=O	i	-23.5%	i	19.7%
Cc1ccc(CNC(=O)C2(C)CCN2C(=O)Cc2ccc(-c3ccccc3)cc2)cc1 (configuration not stated)	i	35.5µM*	i	?
CC(=O)c1cccc(NC(=O)C2(C)Cc3c(-c4cccc(C(F)(F)F)c4)ccnc3O2)c1 (configuration not stated)	?	35.5µM*	i	?
COCCCNC(=O)C1CCCN(C(=O)c2cnn(-c3ccc(F)cc3)c2-n2cccc2)C1 (configuration not stated)	i	0.0%	i	?
COc1ccc([C@@H]2CC=C(C(=O)O)[C@H](c3ccc(Cl)cc3)N2S(=O)(=O)c2ccccc2C)cc1	?	17.8µM*	i	-32.5%
COc1ccc(-c2nc(N)ncc2Oc2ccccc2Br)c(O)c1	i	0.0%	i[9.22 µM]	7.1%
